Screen size: about 310,000 compounds; about 14,000 (4.5%) showed an effect of 50% or more. Effects have a minus sign here. Shown is part of a subset that was picked to be rich in strong results.
Each compound was assayed against human ether-à-go-go-related gene (hERG) potassium channel (human, UniProt Q12809) (assay: primary screen, population patch clamp on CHO cells stably expressing hERG; higher = less effect of the substance).
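Further: peak tail current of the secondary pulse compared with the same well before compound.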

Sequence of human ether-à-go-go-related gene (hERG) potassium channel (Q12809 whole entry, looked up): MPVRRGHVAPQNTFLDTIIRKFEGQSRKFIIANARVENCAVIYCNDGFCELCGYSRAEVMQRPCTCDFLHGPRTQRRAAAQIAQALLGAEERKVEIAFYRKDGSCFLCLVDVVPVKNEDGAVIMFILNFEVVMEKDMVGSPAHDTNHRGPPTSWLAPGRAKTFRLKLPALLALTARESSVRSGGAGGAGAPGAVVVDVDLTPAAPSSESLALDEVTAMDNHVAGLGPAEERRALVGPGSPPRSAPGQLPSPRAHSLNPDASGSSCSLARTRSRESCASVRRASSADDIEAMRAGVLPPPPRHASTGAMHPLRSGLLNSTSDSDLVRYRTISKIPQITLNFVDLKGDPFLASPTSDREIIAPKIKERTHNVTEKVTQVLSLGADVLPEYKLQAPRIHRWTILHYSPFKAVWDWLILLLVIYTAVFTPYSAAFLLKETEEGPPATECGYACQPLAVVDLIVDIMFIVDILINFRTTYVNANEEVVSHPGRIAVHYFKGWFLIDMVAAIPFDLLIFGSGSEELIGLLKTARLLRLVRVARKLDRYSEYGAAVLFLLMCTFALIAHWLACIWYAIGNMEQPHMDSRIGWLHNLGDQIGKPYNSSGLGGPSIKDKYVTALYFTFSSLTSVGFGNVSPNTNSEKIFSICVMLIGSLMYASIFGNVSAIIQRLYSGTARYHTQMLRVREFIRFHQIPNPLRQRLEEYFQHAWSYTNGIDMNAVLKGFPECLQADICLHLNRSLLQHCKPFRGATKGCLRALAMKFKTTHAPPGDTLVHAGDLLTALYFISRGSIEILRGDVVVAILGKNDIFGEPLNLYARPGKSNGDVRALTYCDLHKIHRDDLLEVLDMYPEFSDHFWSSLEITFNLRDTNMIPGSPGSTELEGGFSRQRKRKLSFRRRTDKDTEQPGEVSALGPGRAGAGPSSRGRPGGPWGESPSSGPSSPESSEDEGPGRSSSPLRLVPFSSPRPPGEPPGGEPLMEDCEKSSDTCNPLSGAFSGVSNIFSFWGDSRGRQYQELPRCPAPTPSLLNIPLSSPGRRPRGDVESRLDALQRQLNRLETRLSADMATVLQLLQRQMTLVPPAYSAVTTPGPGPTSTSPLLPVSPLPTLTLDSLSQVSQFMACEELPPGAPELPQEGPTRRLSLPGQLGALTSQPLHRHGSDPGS

Compound	hERG current change (%, negative = inhibition) at 10uM [%]
O=C1CC(N2CCN(C3CCc4ccccc4C3)CC2)C(=O)N1c1ccccc1 (centres unmarked)	-64.6
O=C(c1ccco1)N1CCN(Cc2nnc(-c3cccc(Br)c3)o2)CC1	-62.2
CCn1nc(C)cc1C(=O)N1CCCC(N(C)CCc2ccc(OC)c(OC)c2)C1 (centres unmarked)	-16.2
c1ccc(C(c2nnnn2Cc2cccs2)N2CCN(C3CCCC3)CC2)cc1 (centres unmarked)	-46.3
O=c1c(C(c2ccc(F)cc2)c2c(O)nc3n(c2=O)CCCS3)c(O)nc2n1CCCS2	9.97
CC(C)c1ccc(/C=N/N2CCCCC2)cc1.O=C(O)C(=O)O	-84.3
CC(=O)c1ccc(Nc2ccc(-c3ccccc3C)nn2)cc1	-17.5
O=C(CN1CCN(c2ccc(C(F)(F)F)cn2)CC1)NCc1ccc2c(c1)OCO2	-65.3
CCn1cc(SCC(=O)N2CCc3ccccc32)c2ccccc21	-1.74
CC(Sc1ncn[nH]1)C(=O)Nc1ccc(Cl)cn1 (centres unmarked)	2.06
O=C(NCC(O)c1ccccc1)c1ccc(Cl)c(S(=O)(=O)N2CCCCC2)c1 (centres unmarked)	8.95
COC(=O)c1cc([N+](=O)[O-])ccc1N1CCN(Cc2ccccc2)CC1	-72.2
COC(=O)c1ccc(NC(=O)N2CCC(O)(c3cccnc3)CC2)cc1	9.11
CCOC(=O)c1c(NC(=O)C2=C(C)NC(=S)NC2c2ccc(CC)cc2)sc(C)c1C (centres unmarked)	7.47
NC(=S)c1cnn2c(-c3cccc(C(F)(F)F)c3)ccnc12	14.2
Cc1ccc(Nc2cnn(C34CC5CC(CC(CC(=O)O)(C5)C3)C4)c(=O)c2Cl)cc1	12
COc1ccc(CNC(=O)CN(Cc2ccc(C)cc2)C(=O)c2csnn2)cc1	-36.1
CN(C)CCCNc1ccc(-c2cc(Nc3cccc(Cl)c3)ncn2)cn1	-58.4
COCCCNCCC(CCC(C)C)c1ccc2c(c1)OCO2.Cl (centres unmarked)	-80.2
Cc1onc(-c2c(F)cccc2Cl)c1C(=O)OCc1cnc(Cl)s1	-3.61
Cc1ccc(C(=O)N2CCN(c3ccc(C(F)(F)F)cn3)CC2)cc1	-0.62

Compound	hERG current change (%, negative = inhibition) at 10uM [%]
O=C(CSc1nnc(-c2ccncc2)n1Cc1ccco1)Nc1nc(-c2ccccc2)cs1	-57.4
CCCCn1nc(C(=O)N(CCOC)c2c(N)n(CCCC)c(=O)[nH]c2=O)c2ccccc2c1=O	6.16
COc1ccc(-c2nnc(SCC3CCCO3)n2C)cc1 (centres unmarked)	0.931
CC(C)c1onc(C(=O)N2CCN(C(c3ccccc3)c3ccccc3)CC2)c1[N+](=O)[O-]	13.6
COc1cc(NC(=S)NCCc2c[nH]c3ccccc23)c(OC)cc1Cl	10.1
O=C(c1ccco1)N1CCN(c2nc3ccsc3c(=O)s2)CC1	-79
COc1cccc(/C=C/C(=O)c2ccc3c(c2)OCO3)c1OC	1.82
CC(C)(C)C(=O)NC1CCSC1=O (centres unmarked)	8.46
COc1ccc2nc3oc(C(=O)N4CCC5(CC4)OCCO5)cc3cc2c1	-16.5
O=C1N(Cc2cccc(Cl)c2)C[C@@H]2C[C@@H](c3cccc4ncccc34)N3CCC[C@@]123	-48.8
CCCOC(=O)C[N+](C)(C)CCOC1CC2CCC1(C)C2(C)C.[Br-] (centres unmarked)	13
COc1ccccc1C(=O)NCC(c1cccs1)N1CCc2ccccc21 (centres unmarked)	1.26
O=c1c2ccccc2nc(/C=C/c2ccc(O)cc2)n1CCc1ccccc1	-17.3
COc1cc(C)c(NC(=S)Nc2ccc(Cl)c(Cl)c2)cc1OC	5.06
CCOC(=O)CNC(=O)C(=O)c1c(O)[nH]c2ccccc12	9.92
CCn1cc(C(=O)O)c(=O)c2cnc(N3CCN(C(=S)Nc4ccccc4)CC3)nc21	2.24
COC(=O)C(C)Oc1ccc(Cl)c(CN2OCC(C)(C)C2=O)c1 (centres unmarked)	5.26
Cc1ccc(NC(=O)CCNS(=O)(=O)c2ccccc2)c(C(=O)c2ccccc2)c1	-20.4
COc1ccc(OC)c(CN2CCN(C(=O)c3cccc4ccccc34)CC2)c1.O=C(O)C(=O)O	-2.37
Cc1ccc(S(=O)(=O)c2nnn3c2nc(N2CCOCC2)c2ccccc23)c(C)c1	-31.3
COc1ccccc1OCC(=O)Nc1ccccc1C(=O)N1CCCCC1	11.6

Compound	hERG current change (%, negative = inhibition) at 10uM [%]
COc1ccccc1N1CCN(C(=O)CSc2nnc3c4ccccc4nc(Cc4ccccc4)n23)CC1	-4.18
Cc1cccc(-c2nc3c(c(=O)c4ccccc4n3C)c(=O)n2-c2ccccc2)c1	14
Clc1ccc(-c2noc(CN3CCCC3)n2)cc1	-15.1
O=C(CNC(=O)c1ccccc1)OCc1ccc([N+](=O)[O-])cc1	-33.9
CN(CC(=O)OCC(=O)c1c(N)n(C)c(=O)n(C)c1=O)S(=O)(=O)c1ccc(Cl)cc1	-69.3
CCCC(=O)c1cc(F)c(N2CCN(S(=O)(=O)c3ccccc3)CC2)cc1C	13.2
O=C(Cc1ccccc1)NC(NCCCN1CCOCC1)(C(F)(F)F)C(F)(F)F	5.2
CCOC(=O)c1cc(-c2ccc(C)cc2)n(CCC(=O)NCCCOC)c1C	-11.5
COc1cccc(CNC(=O)C23CN(Cc4ccccc4)CC2C(c2ccc([N+](=O)[O-])cc2)=NO3)c1 (centres unmarked)	-52.1
CN1C(C(=O)NCc2cccc(Br)c2)CC2Cn3c(nc4ccccc43)C21 (centres unmarked)	-67.7
Cc1nc(SCC(=O)N2CCCCCC2)[nH]c(=O)c1C	19.5
N#CC(C#N)=C1C=CC=CN1/C(=C\c1ccco1)C(=O)c1ccc(-c2ccccc2)cc1	3.14
O=C(Nc1ccncc1)c1cccc(S(=O)(=O)N2CCOCC2)c1	-58.4
Cl.O=C(CN1CCCC1)N1c2ccccc2Sc2ccc(Cl)cc21	0.273
Cc1ccc(Cn2c(C(CO)Nc3nc(-c4ccc(F)cc4)cs3)nc3ccccc32)cc1 (centres unmarked)	15.4
CN(C)CCCn1c(=O)n(CCc2ccccc2)c(=O)c2c3c(sc21)CCCCC3	-70.4
CCOc1ccc(/C=N/OCC(=O)NCc2cccs2)cc1	-11.6
CCN(CC)CCOC(=O)c1c(C)oc2ccc(OC)cc12.Cl	-36.6
Cc1ccc(-n2nnnc2SCC(=O)NCC2(N3CCCCC3)CCCCC2)c(C)c1	-284
COc1ccccc1CCN1CCCC(CN(C)C(=O)CCC(=O)N(C)C)C1 (centres unmarked)	9.14
CC(C)(C)C(=O)Nc1nc2c(s1)CN(Cc1ccccc1)CC2	14.2

Compound	hERG current change (%, negative = inhibition) at 10uM [%]
CC(C)C(=O)Nc1cccc(NC(=O)c2cccc(Br)c2)c1	-52.1
COc1ccc(NC(=O)CN(C)C(=O)c2ccccc2SCC(=O)N2CCCC2)cc1	10.5
CCCc1ccc(-c2cc(C(=O)N3CCN(c4ccccn4)CC3)c3ccccc3n2)cc1	13.4
O=C(CN1CCC(O)(c2ccc(F)cc2)CC1)NCc1ccc(F)cc1	-34.2
Cc1ccc(C(=O)O/N=C/c2c(Cl)n(C)c3ccccc23)cc1	16.2
COc1ccc2c(c1)c1ccccc1n2C	11
Cc1ccc2c(c1)C(c1ccccc1)N(C(=O)c1ccc(Br)o1)CC(=O)N2 (centres unmarked)	-56.9
CC(C)(C)[C@H]1C=C(C(=O)N2CCN(Cc3ccc4c(c3)OCO4)CC2)O[C@@H](OCCCCO)C1	-23.4
CC(C)NC(=S)N(CCc1ccncc1)C(C)C	17.3
CC(/C=C/c1ccccc1)=N/NC(=O)c1cc([N+](=O)[O-])cc([N+](=O)[O-])c1	8
COc1cccc(-c2ccc(NC(=O)C3CCCN(Cc4cnc(N(C)C)s4)C3)cc2)c1 (centres unmarked)	8.97
CC(C)N(Cc1nccn1C)C(=O)c1cc(COc2ccc(F)cc2Cl)on1	0.188
Cl.OCCN(Cc1ccccc1)CC(O)COc1ccc(-c2ccccc2)cc1 (centres unmarked)	-28.3
CN(C)S(=O)(=O)N1CCN(C(=O)c2ccc3c(c2)OCO3)CC1	10
CC(Oc1ccccc1)C(=O)Nc1c2c(nn1-c1ccccc1)CS(=O)(=O)C2 (centres unmarked)	18.2
Cl.O=C(NN1CCN(Cc2ccccc2Cl)CC1)c1ccc(Br)cc1	18.3
O=C(NC1CC1)C1CCN(C2CCN(Cc3ccccc3C(F)(F)F)CC2)CC1	-53.1
O=C(NCCCN1CCc2ccccc2C1)Nc1ccc(Br)cc1	-71.7
COC(=O)c1ccc(-c2ccc(/C=N/N3C(=O)C4C5C=CC(CC5)C4C3=O)o2)cc1 (centres unmarked)	-16.1
Br.CCCCn1c(=N)n(CC(=O)c2ccco2)c2ccccc21	-41.8

Source: PMC4336329 (PLoS ONE, 2015)
